Measured values: PubChem BioAssay (NCI)
The panel holds about 83,000 compounds, 20% with a hit somewhere; the sample as a whole holds those more often.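 Note: values are percent growth. 100 is the growth of untreated cells, values between 100 and 0 indicate rising inhibition; between -100 and 0 indicates cell death.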 The source made the active and inactive calls. The calls were made as follows: active = growth percent below 10; inactive = the rest.

Columns and labels:
Test in all cases: NCI-60 one-dose screen, 48 h (100 = growth as untreated, 0 = no growth, -100 = all killed)
Conditions in all cases: 10 µM
HCT-15 colon = system: HCT-15 colon
HT29 colon = system: HT29 colon
SNB-75 CNS = system: SNB-75 CNS
SNB-19 CNS = system: SNB-19 CNS
U251 CNS = system: U251 CNS
PC-3 prostate = system: PC-3 prostate
SK-MEL-5 melanoma = system: SK-MEL-5 melanoma
UACC-62 melanoma = system: UACC-62 melanoma
LOX IMVI melanoma = system: LOX IMVI melanoma
SK-MEL-28 melanoma = system: SK-MEL-28 melanoma
SK-MEL-2 melanoma = system: SK-MEL-2 melanoma
EKVX NSCLC = system: EKVX NSCLC
SN12C renal = system: SN12C renal
UO-31 renal = system: UO-31 renal
TK-10 renal = system: TK-10 renal
ACHN renal = system: ACHN renal
CAKI-1 renal = system: CAKI-1 renal
A498 renal = system: A498 renal
CCRF-CEM leukemia = system: CCRF-CEM leukemia
MOLT-4 leukemia = system: MOLT-4 leukemia

Measured: growth

CCCCNC(=O)Oc1ccc(/C(=C(\C)c2ccc(OC)cc2)c2ccc(OCCN3CCCCC3)cc2)cc1
inactive: SNB-75 CNS 70.6% | SNB-19 CNS 69.9% | U251 CNS 38.9% | PC-3 prostate 43.3% | SK-MEL-5 melanoma 44.7% | UACC-62 melanoma 44% | LOX IMVI melanoma 20.1% | SK-MEL-2 melanoma 67.8% | EKVX NSCLC 68.3% | SN12C renal 69.1% | UO-31 renal 11.2% | TK-10 renal 102% | ACHN renal 78.6% | CAKI-1 renal 60.3% | A498 renal 71% | CCRF-CEM leukemia 58.5% | MOLT-4 leukemia 20.1%
active: HCT-15 colon 0.377% | HT29 colon 7.84% | SK-MEL-28 melanoma 2.55%

COc1ccc(/C(=C/c2cc(OC)c(OC)cc2[N+](=O)[O-])C(=O)O)cc1
inactive: HCT-15 colon 107% | HT29 colon 109% | SNB-75 CNS 93.8% | SNB-19 CNS 106% | U251 CNS 107% | PC-3 prostate 99.2% | SK-MEL-5 melanoma 110% | UACC-62 melanoma 106% | LOX IMVI melanoma 97.1% | SK-MEL-28 melanoma 116% | SK-MEL-2 melanoma 107% | EKVX NSCLC 105% | SN12C renal 104% | UO-31 renal 83% | TK-10 renal 118% | ACHN renal 108% | CAKI-1 renal 96.1% | A498 renal 105% | CCRF-CEM leukemia 98.6% | MOLT-4 leukemia 103%

COc1cc(N=C2C(=O)N(Cc3ccccc3)c3ccccc32)cc(OC)c1OC
inactive: HCT-15 colon 95.3% | HT29 colon 103% | SNB-75 CNS 82.6% | SNB-19 CNS 95.1% | U251 CNS 94.2% | PC-3 prostate 97.8% | SK-MEL-5 melanoma 94.2% | UACC-62 melanoma 90.8% | LOX IMVI melanoma 86.9% | SK-MEL-28 melanoma 113% | SK-MEL-2 melanoma 98.3% | EKVX NSCLC 101% | SN12C renal 99.6% | UO-31 renal 77.3% | TK-10 renal 112% | ACHN renal 97.4% | CAKI-1 renal 83.8% | A498 renal 108% | CCRF-CEM leukemia 29.5% | MOLT-4 leukemia 96.9%

Cc1ccc(Cl)cc1Nc1nc(C(F)(F)F)ccc1C(=O)N/N=C/c1c(Cl)cccc1Cl
inactive: HCT-15 colon 10.4% | HT29 colon 16.6% | SNB-75 CNS 26.1% | SNB-19 CNS 10.6% | SK-MEL-28 melanoma 18.7% | TK-10 renal 22.7%
active: U251 CNS 2.72% | PC-3 prostate -18.2% | SK-MEL-5 melanoma -74.4% | UACC-62 melanoma -17.6% | LOX IMVI melanoma -22.3% | SK-MEL-2 melanoma 0.639% | EKVX NSCLC 4.91% | SN12C renal 9.96% | UO-31 renal -23.3% | ACHN renal 0.0524% | CAKI-1 renal -12.5% | A498 renal -13.3% | CCRF-CEM leukemia -21.2% | MOLT-4 leukemia 8.23%

COc1ccc(Cn2cc3c(c2-c2cc(OC)c(OC)c(OC)c2)CCc2cnoc2-3)cc1[N+](=O)[O-]
inactive: HCT-15 colon 34.2% | HT29 colon 13.1% | SNB-75 CNS 18.5% | SNB-19 CNS 43.2% | U251 CNS 39.8% | PC-3 prostate 27.6% | SK-MEL-5 melanoma 16% | UACC-62 melanoma 35.4% | LOX IMVI melanoma 39.6% | SK-MEL-28 melanoma 68.9% | SK-MEL-2 melanoma 43.4% | EKVX NSCLC 20.4% | SN12C renal 43.4% | UO-31 renal 36.9% | TK-10 renal 76.4% | ACHN renal 60.4% | CAKI-1 renal 16.1% | A498 renal 45.2% | CCRF-CEM leukemia 22% | MOLT-4 leukemia 30%

COc1cc(C2c3cc4c(cc3C(O)C(CO)C2CO)OCO4)cc(OC)c1OC (stereo not given)
active: HT29 colon 5.41% | SNB-75 CNS -4.31% | EKVX NSCLC 7.57% | A498 renal -0.141%
inactive: HCT-15 colon 61.2% | SNB-19 CNS 35.8% | U251 CNS 22.3% | PC-3 prostate 25.3% | SK-MEL-5 melanoma 11.1% | UACC-62 melanoma 40.8% | LOX IMVI melanoma 43.8% | SK-MEL-28 melanoma 44.1% | SK-MEL-2 melanoma 32.2% | SN12C renal 46.1% | UO-31 renal 13.4% | TK-10 renal 46.7% | ACHN renal 53.9% | CAKI-1 renal 65.9% | CCRF-CEM leukemia 15.6% | MOLT-4 leukemia 16.8%

COc1ccc(Cn2cc3c(c2-c2cc(OC)c(OC)c(OC)c2)CCc2cnoc2-3)cc1N
active: HT29 colon 8.78% | SK-MEL-5 melanoma -17.9% | CAKI-1 renal 6.52%
inactive: HCT-15 colon 17.5% | SNB-75 CNS 50.5% | SNB-19 CNS 44.6% | U251 CNS 23.2% | PC-3 prostate 31.1% | UACC-62 melanoma 50.5% | LOX IMVI melanoma 18.7% | SK-MEL-28 melanoma 62% | SK-MEL-2 melanoma 37.1% | EKVX NSCLC 27.4% | SN12C renal 27.6% | UO-31 renal 40.4% | TK-10 renal 75.6% | ACHN renal 38.8% | A498 renal 25% | CCRF-CEM leukemia 23.7% | MOLT-4 leukemia 24.6%

COc1c(C)c(C)c(OC)c2c1[nH]c(=O)c1c3cccnc3cn21
inactive: HCT-15 colon 118% | HT29 colon 104% | SNB-75 CNS 106% | SNB-19 CNS 108% | U251 CNS 106% | PC-3 prostate 97.3% | SK-MEL-5 melanoma 119% | UACC-62 melanoma 98.4% | LOX IMVI melanoma 107% | SK-MEL-28 melanoma 125% | SK-MEL-2 melanoma 110% | EKVX NSCLC 100% | SN12C renal 99.5% | UO-31 renal 91.2% | TK-10 renal 117% | ACHN renal 114% | CAKI-1 renal 104% | A498 renal 120% | CCRF-CEM leukemia 101% | MOLT-4 leukemia 99.4%

CCOc1nc(-c2ccccc2)cc2c(O)c(C(=O)NC(C)C)[nH]c(=O)c12
inactive: HCT-15 colon 99.7% | HT29 colon 125% | SNB-75 CNS 103% | SNB-19 CNS 96.9% | U251 CNS 99.8% | PC-3 prostate 46.4% | SK-MEL-5 melanoma 99.5% | UACC-62 melanoma 105% | LOX IMVI melanoma 97.6% | SK-MEL-28 melanoma 89.7% | SK-MEL-2 melanoma 126% | EKVX NSCLC 105% | SN12C renal 114% | UO-31 renal 80.2% | TK-10 renal 133% | ACHN renal 97.6% | CAKI-1 renal 94.2% | A498 renal 100% | CCRF-CEM leukemia 58.2% | MOLT-4 leukemia 99.1%

O=CNc1c(Cl)cc2c(c1Cl)Cc1cc([N+](=O)[O-])ccc1-2
active: SK-MEL-5 melanoma 5.14%
inactive: HCT-15 colon 29.3% | HT29 colon 58.4% | SNB-75 CNS 65.6% | SNB-19 CNS 87.5% | U251 CNS 78.1% | PC-3 prostate 40.2% | UACC-62 melanoma 48.8% | LOX IMVI melanoma 55.7% | SK-MEL-28 melanoma 106% | SK-MEL-2 melanoma 38.1% | EKVX NSCLC 30.7% | SN12C renal 80.6% | UO-31 renal 71.7% | TK-10 renal 90.3% | ACHN renal 68.7% | CAKI-1 renal 82.1% | A498 renal 85.9% | CCRF-CEM leukemia 14.7% | MOLT-4 leukemia 33%

Cc1ccc2nc3[nH]c(=O)[nH]c(=O)c3c(N)c2c1
inactive: HCT-15 colon 84% | HT29 colon 83.3% | SNB-75 CNS 90% | SNB-19 CNS 86.2% | U251 CNS 89.1% | PC-3 prostate 85.6% | SK-MEL-5 melanoma 84% | UACC-62 melanoma 47.3% | LOX IMVI melanoma 75.2% | SK-MEL-28 melanoma 98.3% | SK-MEL-2 melanoma 98% | EKVX NSCLC 59.9% | SN12C renal 72.6% | UO-31 renal 54.9% | TK-10 renal 78.2% | ACHN renal 60.2% | CAKI-1 renal 58% | A498 renal 115% | CCRF-CEM leukemia 77.7% | MOLT-4 leukemia 86.6%

COC(=O)c1ccc(Cn2ccc(=O)[nH]c2=O)cc1
inactive: HCT-15 colon 101% | HT29 colon 99.5% | SNB-75 CNS 90.6% | SNB-19 CNS 110% | U251 CNS 112% | PC-3 prostate 98.4% | SK-MEL-5 melanoma 109% | UACC-62 melanoma 105% | LOX IMVI melanoma 98.4% | SK-MEL-28 melanoma 111% | SK-MEL-2 melanoma 100% | EKVX NSCLC 116% | SN12C renal 104% | UO-31 renal 89.3% | TK-10 renal 104% | ACHN renal 107% | CAKI-1 renal 97.4% | A498 renal 120% | CCRF-CEM leukemia 92% | MOLT-4 leukemia 89.3%

S=C(Cc1ccc(-c2ccccc2)cc1)N1CCOCC1
inactive: HCT-15 colon 104% | HT29 colon 103% | SNB-75 CNS 83.1% | SNB-19 CNS 110% | U251 CNS 96.6% | PC-3 prostate 76.7% | SK-MEL-5 melanoma 92.9% | UACC-62 melanoma 87.2% | LOX IMVI melanoma 92% | SK-MEL-28 melanoma 106% | SK-MEL-2 melanoma 88.5% | EKVX NSCLC 95.4% | SN12C renal 99.8% | UO-31 renal 83.9% | TK-10 renal 99.7% | ACHN renal 98.4% | CAKI-1 renal 90.4% | A498 renal 82% | CCRF-CEM leukemia 91.8% | MOLT-4 leukemia 99.7%

CCOc1nc(-c2ccccc2)cc2c(O)c(C(=O)NCCCO)[nH]c(=O)c12
inactive: HCT-15 colon 102% | HT29 colon 104% | SNB-75 CNS 88.6% | SNB-19 CNS 96.9% | U251 CNS 100% | PC-3 prostate 46.3% | SK-MEL-5 melanoma 88.8% | UACC-62 melanoma 99.8% | LOX IMVI melanoma 108% | SK-MEL-28 melanoma 102% | SK-MEL-2 melanoma 92.7% | EKVX NSCLC 108% | SN12C renal 103% | UO-31 renal 79.6% | TK-10 renal 146% | ACHN renal 91.6% | CAKI-1 renal 87.8% | A498 renal 93.5% | CCRF-CEM leukemia 68% | MOLT-4 leukemia 97%

O=C1/C(=C/c2cccs2)CCC/C1=C\c1cccs1
inactive: HCT-15 colon 78.9% | HT29 colon 73.9% | SNB-75 CNS 110% | SNB-19 CNS 105% | U251 CNS 83.8% | PC-3 prostate 89.6% | SK-MEL-5 melanoma 83% | UACC-62 melanoma 77% | LOX IMVI melanoma 92.4% | SK-MEL-28 melanoma 102% | SK-MEL-2 melanoma 95.8% | EKVX NSCLC 74% | SN12C renal 103% | UO-31 renal 75.9% | TK-10 renal 78.2% | ACHN renal 101% | CAKI-1 renal 87.4% | A498 renal 74.8% | CCRF-CEM leukemia 80.9% | MOLT-4 leukemia 89.1%

COc1cc(/C=C2\C(=O)Nc3cc(C)c(O)cc32)cc(OC)c1OC
inactive: HCT-15 colon 33.7% | HT29 colon 22.4% | SNB-75 CNS 55.1% | SNB-19 CNS 71.6% | U251 CNS 44.5% | PC-3 prostate 33.5% | SK-MEL-5 melanoma 47% | UACC-62 melanoma 57.9% | LOX IMVI melanoma 45.7% | SK-MEL-28 melanoma 73.2% | SK-MEL-2 melanoma 79.3% | EKVX NSCLC 48.5% | SN12C renal 71.3% | UO-31 renal 43% | TK-10 renal 85% | ACHN renal 68.4% | CAKI-1 renal 15.7% | A498 renal 98.2% | CCRF-CEM leukemia 16.3% | MOLT-4 leukemia 53%
